Activity calls are given as the source filed them.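 Rule for the calls: active = relative FRET score above 0.01, or acceptor fluorescence over 30% below the sample-well median; inactive = the rest.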
Target: Protein Rev (Human immunodeficiency virus type 1 group M subtype B (isolate WMJ22)) (UniProt P05866)
Assay: HIV-1 Rev-RRE binding inhibitors, retest, confirmation, biochemical, FRET, acceptor and relative FRET calls (AID 837);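 note: relative FRET combines rise in Cy5 acceptor with fall in fluorescein donor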
Settings: Fl-Rev peptide / Cy5-RRE RNA FRET, 1536-well; at 8 µM

Chain of Protein Rev (Human immunodeficiency virus type 1 group M subtype B (isolate WMJ22)) (P05866 whole entry, looked up): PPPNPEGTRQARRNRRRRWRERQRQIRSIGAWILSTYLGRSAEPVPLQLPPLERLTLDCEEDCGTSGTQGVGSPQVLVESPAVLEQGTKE

| SMILES | outcome |
| --- | --- |
| CCCCOc1ccc(NC2=NC3(CCCCC3)N=C(N)N2)cc1 | inactive |
| COc1cc2[nH]c(=O)c(C(=O)NCCCN3CCCCC3)c(O)c2cc1OC | inactive |
| Cc1ccc(Nc2nc(N)nc(CSc3nnnn3-c3ccccc3)n2)cc1 | inactive |
| CN(C)CC(O)COc1ccc(-c2ccc(C#N)cc2)cc1 (stereo not given) | active |
| CCOC(=O)Cn1c(=N)n(CCOc2ccc(OC)cc2)c2ccccc21 | inactive |
| CC1CC(C)CN(Cc2nc(N)nc(Nc3ccccc3)n2)C1 (stereo not given) | inactive |
| Cc1ccc2nc(NC(=O)c3ccc(Cl)s3)sc2c1 | inactive |
| CCCCOc1ccc(CSC(=N)N)cc1[N+](=O)[O-] | inactive |
| Cc1ccc(S(=O)(=O)c2c(COC(=O)c3ccc(Cl)cc3)c(-c3ccccc3)nn2C)cc1 | inactive |
| CCn1c(=N)n(CCOc2ccc(OC)cc2)c2ccccc21 | inactive |
| CCN(CC)CCOc1cc2c(nn1)Oc1ccccc1N2C | inactive |
| CN=C1c2cc3cc(OC)ccc3n2CCN1Cc1ccccc1 | inactive |
| COc1ccccc1Nc1nc(N)nc(CN(C)C2CCCCC2)n1 | inactive |
| O=C(c1cccc(F)c1)N1CCN(c2cccc(Cl)c2)CC1 | inactive |
| CC(NCc1ccc(N(C)C)cc1)C1CC2CCC1C2 (stereo not given) | active |
| CC(=O)c1ccc(NC(=O)c2ccc3nc(-c4ccco4)c(-c4ccco4)nc3c2)cc1 | inactive |
| Nc1nc(CN2CCCCCC2)nc(Nc2ccc(F)cc2)n1 | inactive |
| CC(C)C(C(=O)O)N1C(=O)/C(=C/C=C/c2ccco2)SC1=S (stereo not given) | inactive; quenches the donor |
| Cc1ccc(C)n1-c1sccc1C(=O)O | inactive |
| COc1ccc(C(=O)c2coc3ccc(O)c(CN4CCCC4)c23)cc1 | inactive |

| SMILES | outcome |
| --- | --- |
| Nc1nc(Nc2ccc(Cl)cc2)nc2ccccc12 | active |
| COc1ccc(Nc2nc(N3CCCCC3)c3ccccc3n2)cc1 | inactive |
| CC(C)(C)CC(C)(C)NCC(O)COc1c(F)cc(Br)cc1F (stereo not given) | inactive |
| CNCCCOc1ccc(C(C)(C)c2ccccc2)cc1 | active |
| CC(=O)c1ccc2c(c1)c1ccccc1n2CC(C)C | inactive |
| CN(CC(O)COc1ccc(OCC(O)CN(C)C2CCCCC2)cc1)C1CCCCC1 (stereo not given) | inactive |
| Cc1ccc(C2NC(=O)c3c(sc4c3CCN(C)C4)N2)s1 (stereo not given) | inactive |
| CCN(CC)CCCNC(=O)c1cc(-c2ccc(Cl)c(Cl)c2)on1 | inactive |
| O=C(Nc1nccs1)c1ccc(-c2ccccc2Cl)o1 | inactive |
| OC(COCCC12CC3CC(CC(C3)C1)C2)CN1CCCCC1 (stereo not given) | inactive |
| Cc1cc(-c2nc3c4c5c(sc4[nH]c(=O)n3n2)CCC5)c(C)o1 | inactive |
| CCCCCCCCOc1ccc(C2OC34CCCCC3C(C#N)(C#N)C2(C#N)C(=N)O4)cc1 (stereo not given) | inactive |
| O=C(NCc1cccs1)c1cc2c(s1)CCCC2 | inactive |
| CC(=Nc1ccc(C)cc1)c1sc2ccccc2c1O | inactive |
| Cc1cccc(N2C(N)=NC(N)=NC23CCCCC3)c1 | inactive |
| O=c1[nH]c2cc(Br)cnc2nc1/C=C(\O)c1ccc(F)cc1 | inactive |
| O=c1nc(N2CCCC2)nc(Nc2ccccc2)[nH]1 | inactive |
| CN(C)CCNCc1ccccc1OC1CCCC1 | inactive |
| OC(CN1C2=NCCCN2c2ccccc21)c1ccc(Br)cc1 (stereo not given) | inactive |
| COc1ccc2nc(NC(=O)c3ccc(Br)s3)sc2c1 | inactive |
